Holding throughout (assay): NCI-60 one-dose screen, 48 h (100 = growth as untreated, 0 = no growth, -100 = all killed)
In one experiment the test system is HCT-15 colon. Particulars: 10 µM.
A further experiment has as its system HT29 colon. The settings on record: 10 µM.
The test system of a further experiment is SNB-75 CNS. Particulars: 10 µM.
A further experiment has as its system SNB-19 CNS. Particulars: 10 µM.
In another experiment the test system is U251 CNS. The settings on record: 10 µM.
The next experiment concerns PC-3 prostate. The settings on record: 10 µM.
A further experiment concerns SK-MEL-5 melanoma. The settings on record: 10 µM.
For the next experiment, the system named is UACC-62 melanoma. Particulars: 10 µM unless noted.
In another experiment the test system is SK-MEL-28 melanoma. The settings on record: 10 µM.
The next experiment concerns SK-MEL-2 melanoma. Particulars: 10 µM.
The subject of the next experiment is EKVX NSCLC. The settings on record: 10 µM.
Another experiment has as its system SN12C renal. Particulars: 10 µM.
The subject of the next experiment is TK-10 renal. The settings on record: 10 µM unless noted.
For another experiment, the system named is ACHN renal. The settings on record: 10 µM.
The subject of the next experiment is CAKI-1 renal. Particulars: 10 µM.
The test system of a further experiment is A498 renal. The settings on record: 10 µM.
For the next experiment, the system named is CCRF-CEM leukemia. The settings on record: 10 µM.
For the next experiment, the system named is MOLT-4 leukemia. The settings on record: 10 µM.
The test system of the next experiment is LOX IMVI melanoma. Particulars: 10 µM.
In another experiment the test system is UO-31 renal. Particulars: 10 µM.

About 83,000 compounds went through this panel and 20% of them were active in at least one assay; those are over-represented in the sample as a whole.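 Plates (96-well) were seeded with cells, treated with compound at one concentration, and incubated for 48 hours before percent growth was determined.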 A number with no mark means an inactive call. Active and inactive are the calls of the source. The calls were made as follows: active = growth percent below 10; inactive = the rest.

Take `CC(C)OC(C(=O)O)c1ccccc1` (stereo not drawn): the growth is 97.8% with HCT-15 colon; 109% in the experiment on HT29 colon; 78.2% in the experiment on SNB-75 CNS; 99.5% in the experiment on SNB-19 CNS; 111% in the experiment with U251 CNS; 82.9% with PC-3 prostate. Also, the growth in the experiment on SK-MEL-5 melanoma was 105%; in the experiment on UACC-62 melanoma, 97.1%; in the experiment on SK-MEL-28 melanoma it was 102%; with SK-MEL-2 melanoma, 110%; in the experiment with EKVX NSCLC, 108%; in the experiment with SN12C renal it was 93.5%. Besides, the growth in the experiment with TK-10 renal is 98.4%; in the experiment with ACHN renal it was 97.2%; in the experiment with CAKI-1 renal it was 101%; in the experiment with A498 renal, 107%; in the experiment with CCRF-CEM leukemia it was 91.9%; with MOLT-4 leukemia it was 125%.
Take `S=C(Nc1ccccc1)N1CCCCC1`: the growth was 105% with HCT-15 colon; 102% in the experiment on HT29 colon; 99.5% in the experiment on SNB-75 CNS; 111% in the experiment with SNB-19 CNS; 96.2% with U251 CNS; 97% in the experiment with SK-MEL-5 melanoma. Further, the growth in the experiment with UACC-62 melanoma is 90.5%; with LOX IMVI melanoma, 96.6%; in the experiment with SK-MEL-28 melanoma, 103%; in the experiment on SK-MEL-2 melanoma, 98%; in the experiment with EKVX NSCLC it was 105%; in the experiment with SN12C renal, 102%. Besides, the growth in the experiment with UO-31 renal was 88.4%; in the experiment on TK-10 renal it was 109%; with ACHN renal, 94.5%; in the experiment with CAKI-1 renal, 94.6%; with A498 renal, 77.6%; in the experiment on CCRF-CEM leukemia, 102%. For the same compound, the growth in the experiment with MOLT-4 leukemia is 98%.
On to `Cc1nc2ccccc2c(C(=O)O)c1O`, for which the growth was 107% in the experiment with HCT-15 colon; 103% in the experiment on HT29 colon; 98.3% with SNB-75 CNS; 93.1% in the experiment on SNB-19 CNS; 103% in the experiment on U251 CNS; 104% in the experiment on PC-3 prostate. The growth in the experiment with SK-MEL-5 melanoma was 102%; in the experiment on UACC-62 melanoma, 93.2%; in the experiment on SK-MEL-28 melanoma, 122%; with SK-MEL-2 melanoma it was 313%; in the experiment on EKVX NSCLC it was 103%; in the experiment on SN12C renal, 98.3%. Also, the growth in the experiment on UO-31 renal was 91.2%; in the experiment on TK-10 renal, 113%; in the experiment with ACHN renal, 97.8%; in the experiment with A498 renal it was 117%; with CCRF-CEM leukemia it was 121%; in the experiment on MOLT-4 leukemia, 132%.
As for `CCOC(=O)CNN`, the growth with HCT-15 colon was 108%; in the experiment with HT29 colon, 105%; in the experiment with SNB-75 CNS, 94.7%; in the experiment with SNB-19 CNS, 100%; in the experiment on U251 CNS, 95.7%; in the experiment with SK-MEL-5 melanoma it was 90.5%. Also, the growth in the experiment with UACC-62 melanoma is 103%; in the experiment on LOX IMVI melanoma, 90.6%; with SK-MEL-28 melanoma, 115%; in the experiment on SK-MEL-2 melanoma, 113%; in the experiment on EKVX NSCLC, 113%; in the experiment with SN12C renal it was 101%. Moreover, the growth in the experiment on UO-31 renal is 91.4%; with TK-10 renal, 102%; in the experiment with ACHN renal it was 119%; in the experiment with CAKI-1 renal, 106%; with A498 renal it was 79.6%; in the experiment with CCRF-CEM leukemia, 97.8%. Besides, the growth with MOLT-4 leukemia was 112%.
In the case of `COc1cccc(/C=N/NC(=S)NC2CC3CCC2C3)c1O` (stereo not drawn), the growth in the experiment on HCT-15 colon is 26.8%; with HT29 colon, 93.6%; in the experiment with SNB-75 CNS it was 5.33% (active); with SNB-19 CNS, 72.4%; in the experiment on U251 CNS, 42.2%; with PC-3 prostate, 64.8%. The growth was 67.8% with SK-MEL-5 melanoma; 67.7% in the experiment on UACC-62 melanoma; 67.6% with SK-MEL-28 melanoma; 69% in the experiment with SK-MEL-2 melanoma; 57.9% with SN12C renal; 21.8% in the experiment with UO-31 renal. For the same compound, the growth with TK-10 renal is 88.3%; with ACHN renal it was 32.1%; in the experiment with CAKI-1 renal, 38.2%; in the experiment with A498 renal, 51.9%; in the experiment with CCRF-CEM leukemia, 29.1%; with MOLT-4 leukemia it was 44.8%.
In the case of `CCOC(=O)/C(C#N)=C/c1cccc(C)c1`, the growth with HCT-15 colon is 108%; in the experiment with HT29 colon it was 99%; with SNB-75 CNS it was 80.8%; in the experiment on SNB-19 CNS it was 94.8%; in the experiment on U251 CNS, 98.2%; with SK-MEL-5 melanoma, 101%. In addition, the growth with UACC-62 melanoma is 92%; with LOX IMVI melanoma, 94.8%; in the experiment with SK-MEL-28 melanoma, 109%; in the experiment with SK-MEL-2 melanoma, 106%; in the experiment on EKVX NSCLC, 98.9%; in the experiment on SN12C renal it was 103%. The growth in the experiment on UO-31 renal is 88.9%; in the experiment on TK-10 renal it was 98%; in the experiment with ACHN renal, 98.9%; with CAKI-1 renal, 69.5%; with A498 renal, 101%.
In the case of `O=C(c1ccc(Cl)cc1)c1ccccc1Cl`, the growth was 95.8% in the experiment with HCT-15 colon; 101% with HT29 colon; 100% in the experiment on SNB-75 CNS; 85.1% in the experiment on SNB-19 CNS; 98.3% in the experiment on U251 CNS; 94.5% in the experiment on SK-MEL-5 melanoma. Also, the growth in the experiment on UACC-62 melanoma is 87.7%; in the experiment on LOX IMVI melanoma, 96.2%; in the experiment with SK-MEL-28 melanoma, 129%; in the experiment on SK-MEL-2 melanoma, 103%; with EKVX NSCLC, 96.9%; in the experiment with SN12C renal, 94.7%. The growth was 72.2% with UO-31 renal; 90.9% with TK-10 renal; 95% with ACHN renal; 88% in the experiment on CAKI-1 renal; 126% in the experiment with A498 renal; 90.5% in the experiment with CCRF-CEM leukemia. Besides, the growth in the experiment with MOLT-4 leukemia is 87.1%.
With `Oc1ccc2c(c1)OCC1(O)Cc3cc(O)c(O)cc3C21` (stereo not drawn), the growth with HCT-15 colon is 80.6%; in the experiment on HT29 colon, 92.4%; in the experiment on SNB-75 CNS, 22.8%; in the experiment on SNB-19 CNS, 117%; in the experiment with U251 CNS, 90.7%; in the experiment with PC-3 prostate it was 69.5%. Moreover, the growth in the experiment on SK-MEL-5 melanoma is 95.5%; with UACC-62 melanoma it was 91.5%; in the experiment on SK-MEL-2 melanoma it was 65.7%; in the experiment on EKVX NSCLC, 107%; in the experiment on SN12C renal it was 100%; in the experiment with UO-31 renal it was 58.9%. For the same compound, the growth in the experiment on TK-10 renal was 106%; in the experiment on ACHN renal it was 104%; in the experiment on CAKI-1 renal, 85.5%; in the experiment on A498 renal it was 99.1%; in the experiment with CCRF-CEM leukemia, 71.5%; in the experiment with MOLT-4 leukemia it was 316%.
Regarding `Cc1ccccc1C1N=C2Oc3ccccc3C=C2C(=O)N1` (stereo not drawn), the growth was 36.8% with HCT-15 colon; 49.7% in the experiment on HT29 colon; 21% in the experiment with SNB-75 CNS; 61.3% in the experiment with SNB-19 CNS; 63.8% in the experiment with U251 CNS; 16.3% with PC-3 prostate. Moreover, the growth with SK-MEL-5 melanoma was 30.7%; in the experiment with UACC-62 melanoma, 35.1%; with SK-MEL-28 melanoma, 41.5%; in the experiment on SN12C renal it was 43.3%; in the experiment with UO-31 renal it was 52%; with TK-10 renal it was 53.7%. For the same compound, the growth was 50.6% with ACHN renal; 31.1% in the experiment with CAKI-1 renal; -11.6% (active) in the experiment on A498 renal; 38.4% in the experiment on CCRF-CEM leukemia; 44% in the experiment on MOLT-4 leukemia.
